A selection: hits, their analogues and other compounds. The true share with any hit is near 12%.
Arbovirus inh – arbovirus infection inhibition | 200,000 compounds, 0.37% hits | arbovirus infection cell-based antiviral screen | inhibition, % at 10 µM | AID 1251; in the data active = inhibition above about 30%
Lmaj promast – reduces viability of Leishmania major promastigotes; resazurin fluorescence viability; inhibition, % at 10 µM; 200,000 compounds, 9% hits; AID 1063; in the data active = inhibition above about 50%;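 note: promastigotes grown with compound for 44 hours at 28 °C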
WT yeast gro inh – growth inhibition of WT yeast, mitochondrial fusion screen. mitochondrial fusion phenotypic screen, WT strain. inhibition, % at 10 µM. 190,000 compounds, 2.1% hits. AID 1362; in the data active = inhibition above about 58%; tested in S. cerevisiae
CHOP inh – CHOP inhibition in unfolded protein response | CHO-K1 CHOP-promoter luciferase, tunicamycin-induced, 15-18 h | inhibition, % at 10 µM | 220,000 compounds, 3.8% hits;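 active = compounds that reduced the stress-induced luciferase reporter signal by more than about 70% of percent inhibition, limit read from the data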
CHOP inh conf – confirmation of CHOP induction inhibitors. 2,100 compounds, 45% hits. inhibition, % at 10 µM. shares compounds with CHOP inh. CHO-CHOP promoter luciferase reporter, tunicamycin-induced, luminescence;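 active = mean of three repeat readings of reporter signal inhibition above a set limit, cut at about 70% in these data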
Each line names hits and unclear results; the compound was inactive in the other large screens (follow-up assays come after a bar, where shown).

CC(C)CC(=O)/C=C/n1c(=S)oc2ccccc21	CHOP inh 108.0 | CHOP inh conf inactive
CCN1CCN(c2nc(-c3ccccc3)nc3ccccc23)CC1	none
COc1cccc(C(=O)Nc2cccc(NC(C)=O)c2)c1	none
CCC1CCCCN1S(=O)(=O)c1ccc(C(=O)Nc2nnc(-c3ccccc3Cl)o2)cc1 (centres undefined)	Lmaj promast 98.6, CHOP inh 107.0 | CHOP inh conf 102.3
COc1ccc(Cn2c(SCc3cc(C)ccc3C)nc3cc(OC)c(OC)cc3c2=N)cc1	Lmaj promast 101, CHOP inh 104 | CHOP inh conf 123
CCCCCc1c(C)nc(NCc2ccccc2)[nH]c1=O	CHOP inh 108.5 | CHOP inh conf 134.2
Cc1cccc(NCCC#N)c1	none
CCC(=O)Nc1c(-c2ccccc2)c(=O)c2ccccc2n1C	none (no result: Arbovirus inh, Lmaj promast, WT yeast gro inh)
CC1=CCC[C@@H]2[C@@](C)(CC/C(C)=C/C(=O)O)[C@H](C)CC[C@@]12C	WT yeast gro inh 73, CHOP inh 99 | CHOP inh conf 112
Cc1cc(C)n(-c2cc(-c3ccccc3)nc(C)n2)n1	none
COc1ccc(C(=O)n2c(C)c(CCO)c(=O)n2C)cc1	none
COc1ccc(NC(=O)C2CC(=O)N(C(C)C)C2)cc1 (centres undefined)	none
CC(C)Cc1ccc(C(C)C(=O)Nc2nccs2)cc1 (centres undefined)	CHOP inh 96.2 | CHOP inh conf 94.1
Cc1ccc(NC(=O)c2c(C(=O)Nc3ccccc3)sc3nc(C)cc(=O)n23)cc1	none
O=C(NCCc1ccc(F)cc1)c1cc(-c2ccncc2)nc2ccccc12	none (no result: Arbovirus inh, Lmaj promast, WT yeast gro inh)
Cc1ccc(S(=O)(=O)N/N=C/c2c(C)nn(-c3ccccc3)c2C)cc1	none
CCOC(=O)c1sc(NC(=O)C(C)Sc2nc(N)cc(=O)[nH]2)nc1C (centres undefined)	none
O=C(CSc1nnc(SCc2cccc3ccccc23)s1)N/N=C/c1c[nH]c2ccccc12	CHOP inh 105.1 | CHOP inh conf inactive
CC1CCC2(CC1)NC(=O)N(CC(=O)NC(=O)Nc1ccc3c(c1)OCCO3)C2=O (centres undefined)	none (no result: Arbovirus inh, Lmaj promast, WT yeast gro inh)
Cc1cccc(CNc2ccc(C(CC(N)=O)NC(=O)Cc3cccc4ccccc34)cc2[N+](=O)[O-])c1 (centres undefined)	CHOP inh 105 (no result: Arbovirus inh, Lmaj promast, WT yeast gro inh) | CHOP inh conf inactive
O=C(CN1CCCc2ccccc21)NCCc1ccc(F)cc1	none
COc1ccc(S(=O)(=O)Nc2ccc3c(c2)OCO3)cc1OC	none
CCOC(=O)C1CCCN(c2nc(C)nc3c2oc2ccccc23)C1 (centres undefined)	none
COCCn1nnnc1C(C(C)C)N1CCCC(C)C1 (centres undefined)	none
Cc1cc(NCC(c2ccccc2)c2ccccc2)n2ncnc2n1	none
COc1ccc(CNC(=O)C2CCC(CNc3c(N4CCC(C)CC4)c(=O)c3=O)CC2)cc1 (centres undefined)	none (no result: Arbovirus inh, Lmaj promast, WT yeast gro inh)
O=C(ONc1ccc(N=NC(=O)c2ccccc2O)cc1)c1ccccc1	CHOP inh 107 | CHOP inh conf 132
COc1c(C(=O)Nc2ccc3[nH]c(=O)[nH]c3c2)cc2ccccc2c1Br	CHOP inh 99.5 | CHOP inh conf inactive
CCOC(=O)C1=C(C)NC(C)=C(C(=O)OCC)C1/C=C/c1ccccc1	CHOP inh 99 | CHOP inh conf 92
CN1CCN(NC(=O)c2ccc(Cl)s2)CC1	none
COc1cc2c(cc1/C=C1/NC(=O)N(CC(=O)Nc3ccccc3)C1=O)OCO2	CHOP inh 102.2 | CHOP inh conf inactive
COc1cc(C(=O)NNC(=S)NC(=O)c2ccc(F)cc2)cc(OC)c1OC	none (no result: Arbovirus inh, Lmaj promast, WT yeast gro inh)
Cc1ccc2nc(SCC3CCCCO3)[nH]c2c1 (centres undefined)	none (no result: Arbovirus inh, Lmaj promast, WT yeast gro inh)
Cc1ccc(C#CC[N+]2(C)CCCCC2)cc1	none (no result: Arbovirus inh, Lmaj promast, WT yeast gro inh)
COc1cc(C)nc(N2CCCC(C(=O)Nc3cccc(Cl)c3C)C2)n1 (centres undefined)	CHOP inh 105 | CHOP inh conf 95
Cc1oc2ccc(NS(=O)(=O)c3ccc(C(C)(C)C)cc3)cc2c1C(=O)Nc1ccccc1	CHOP inh 107 | CHOP inh conf inactive
Cc1[nH]c2ccccc2c1/C=C/c1nc2ccccc2c(=O)n1-c1ccc([N+](=O)[O-])cc1	none
Oc1ccc(F)cc1-c1cc(-c2ccc3c(c2)OCCO3)n[nH]1	Arbovirus inh 31.5, CHOP inh 98.9 | CHOP inh conf inactive
Cc1cc(/C=C2\NC(=O)N(Cc3ccc(Cl)cc3)C2=O)c(C)n1C	none
O=C1c2cccc3c([N+](=O)[O-])ccc(c23)C(=O)N1c1nccs1	Lmaj promast 64.2, CHOP inh 110.0 | CHOP inh conf inactive
c1ccc2c(c1)ncn2-c1ccc(-c2ccnc(-c3ccncc3)n2)cc1	CHOP inh 99.2 | CHOP inh conf inactive
CCCn1c(Nc2ccccc2C)nc2ccccc21	none
Cc1ccccc1C(=O)NNC(=O)/C=C/c1ccccc1	none
CCc1ccc2c(COC(=O)c3n[nH]c4ccccc34)cc(=O)oc2c1	CHOP inh 100.5 | CHOP inh conf inactive
CCOC(=O)/C(=C\c1ccc(OC(F)F)cc1)C1=Nn2c(nnc2-c2ccc(Cl)cc2)SC1	Lmaj promast 100.4, WT yeast gro inh 71.1, CHOP inh 107.5 | CHOP inh conf 120.2
COc1ccc(Nc2nc(-c3ccc(OC)cc3)cs2)cc1	none
CC1(C)CC(=O)C2=C(C1)N(c1cccc(Cl)c1)C(=O)NC2(C(F)(F)F)C(F)(F)F	none
Cc1nc2ccc(Nc3ccncc3)cc2s1	none
Cc1cc(C)c(C)c(S(=O)(=O)ON2C(=O)c3ccccc3C2=O)c1C	CHOP inh 101 | CHOP inh conf 108
O=c1[nH]cnc(O)c1C(c1cccc([N+](=O)[O-])c1)c1c(O)nc[nH]c1=O	none (no result: Arbovirus inh, Lmaj promast, WT yeast gro inh)
O=C(O)c1cc(S(=O)(=O)Nc2ccc3c(c2)OCCO3)c(Cl)cc1Cl	none
Cc1ccc(-n2c(C)cc(C3N=C(N)Nc4nc5ccccc5n43)c2C)c(C)c1 (centres undefined)	CHOP inh 100.0 | CHOP inh conf inactive
COc1ccc(CN(C)C2c3ccccc3-c3ccccc32)cc1	WT yeast gro inh 69.2, CHOP inh 106.1 | CHOP inh conf inactive
Cc1nc2ccccc2n1C(=O)N(C)C	none
COC(=O)Cn1c(=NC(=O)c2nc3ccccc3s2)sc2cc(S(N)(=O)=O)ccc21	CHOP inh 104 | CHOP inh conf inactive
COCCCN(C(=S)NC(=O)C12CC3CC(CC(C3)C1)C2)c1c(N)n(Cc2ccccc2)c(=O)[nH]c1=O	none
O=C(NCCc1ccc(Cl)cc1)Nc1cccc(Cl)c1	WT yeast gro inh 60.5, CHOP inh 99.5 | CHOP inh conf inactive
O=C(Nc1cccc(Cl)c1Cl)c1cc(S(=O)(=O)NCCc2ccccc2)ccc1F	CHOP inh 97 | CHOP inh conf 88
CC(C)=C1C2CCC1C(C(=O)Nc1sc(C)c(-c3ccc(C(C)C)cc3)c1C(N)=O)C2C(=O)O (centres undefined)	WT yeast gro inh 62, CHOP inh 103 | CHOP inh conf 100
CC(C)CCN(C(=O)Cc1ccc(Cl)c(Cl)c1)c1c(N)n(Cc2ccccc2)c(=O)[nH]c1=O	CHOP inh 103.4 | CHOP inh conf 108.4
Cc1ccc(-c2nc3ccccc3s2)cc1NC(=O)c1cc(-n2cnnc2)ccc1Cl	CHOP inh 100 | CHOP inh conf inactive

Assay outcomes from PubChem.
